Measured values taken from ChEMBL document CHEMBL1157539, “Thousands of chemical starting points for antimalarial lead identification” (Nature, 2010).

System: Plasmodium falciparum
Test: GSK_TCMDC: Inhibition of Plasmodium falciparum Dd2 in whole red blood cells, using parasite LDH activity as an index of growth. Test compounds present at 2uM
Assay type: functional

SMILES | Inhibition
N#Cc1ccc(N(CCOC(=O)c2ccc(Br)s2)Cc2ccccc2C(F)(F)F)cc1C(F)(F)F | 48%
CCOc1cc(C)ccc1C1CCN(CCCCNC(=O)c2ccc(NC(=O)c3cc(Cl)cc(Cl)c3)cc2)CC1 | 78%
CN1CCC(C(=O)Nc2ccc(-c3ccc(-c4nc5ccccc5[nH]4)s3)cc2)CC1 | 22%
CC(Oc1ccc(Cl)cc1Cl)c1nc(-c2ccc(NC(=O)c3ccco3)cc2)no1 (stereo not given) | 82%
CCc1c(CCNCCCCCCNCc2ccc3c(c2CC)OCO3)ccc(OC)c1OC.Cl | 19%
CCNc1cc(C(=O)N[C@@H](Cc2ccccc2)[C@H](O)CN[C@H](C)c2ccccc2)cc(N2CCCC2=O)c1 | 99%
N#Cc1ccccc1C1CCN(C2CCC(Nc3cc(-c4cccnc4)ccn3)CC2)CC1 (stereo not given) | 78%
CS(=O)(=O)CCNCc1cccc(-c2cc3c(Nc4ccc5c(cnn5Cc5ccccc5)c4)ncnc3s2)c1.O=C(O)C(F)(F)F | 100%
COc1ccc(Nc2ncc3c(-c4cccc(NC(=O)Cc5cccc(F)c5)c4)c[nH]c3n2)cc1OC | 68%
O=C(Cc1c[nH]cn1)Nc1cccc(-c2ccc(-c3nc4cc(C(F)(F)F)ccc4[nH]3)cc2)c1 | 99%
CCNc1cc(C(=O)N[C@@H](Cc2ccccc2)[C@H](O)CNC23CCC(CC2)CC3)cc(N2CCCCS2(=O)=O)c1.Cl | 98%
Clc1cccc(Nc2ccc3c(N4CCCCC4)ncnc3n2)c1 | 93%
COc1ccc(-c2nnc(Sc3ccc(C#N)c([N+](=O)[O-])c3)n2CCC(C)C)cc1 | 53%
O=C(C=Cc1ccc(-c2nc3ccccc3[nH]2)cc1)NC1CCN(Cc2ccccc2)CC1 | 88%
O=[N+]([O-])c1cccc(Nc2nccc(-c3cnn4ncccc34)n2)c1 | 74%
Cl.Oc1ccc(Nc2nc(NCC3CCCO3)c3ccccc3n2)cc1 (stereo not given) | 57%
O=C(Nc1cccc(C(F)(F)F)c1)c1cccc(S(=O)(=O)NCC2CCCN2CC2CCCCC2)c1.O=C(O)C(F)(F)F (stereo not given) | 2%
Cc1ccc2nc(C)cc(N/N=C/c3ccc([N+](=O)[O-])o3)c2c1 | 99%
COc1cc(-c2nnc(SCC(=O)Nc3cc(C)on3)n2C)cc(OC)c1O | 2%
CC(C)(C(=O)Nc1ccc(C2CCC(NCC3CC3)CC2)c(Cl)c1)c1cccc(OC(F)F)c1 (stereo not given) | 23%

SMILES | Inhibition
COc1ccc(-c2nc(NC(=O)CS(=O)(=O)c3ccc(OC)cc3)sc2C)cc1 | 89%
O=C(O)C(F)(F)F.O=S(=O)(NCCN1CCCC1)c1cccc(-c2ccc(CNCc3ccccc3)cc2)c1 | 41%
Cn1cccc1C(=O)Nc1cccc(-c2nn3ccccc3c2-c2ccnc(Nc3ccc4c(c3)OCCO4)n2)c1 | 27%
CCN(CC)c1ccc(C(c2ccc(N(CC)CC)cc2)c2cccc([N+](=O)[O-])c2)cc1 | 68%
Cc1ccc(NC(=O)c2ccc3nccnc3c2)cc1OC1CCN(Cc2ccc(F)cc2)CC1.O=C(O)C(F)(F)F | 24%
COc1ccccc1C1CN(Cc2coc3ccccc3c2=O)Cc2ccccc2O1 (stereo not given) | 61%
Br.CCCCCCCCn1c2c(c(=N)c3c1CCC3)CCCC2 | 100%
CCc1ccc(C2CCN(CCCCNC(=O)c3ccc(-c4ccc(C#N)cc4)cc3)CC2)c(OCCO)c1.Cl | 61%
COc1ccc2ncc(Cl)c([C@H](O)CN3CCC(NCc4cc5c(cn4)OCCO5)CC3)c2c1.Cl | 100%
Cc1ccc(-c2nnc(Nc3ccc(OCC(N)=O)cc3)c3ccccc23)cc1S(=O)(=O)NCC1CCCO1 (stereo not given) | 70%
Cl.Clc1ccc(CCNCCCCCCNCCc2ccc3c(c2)OCO3)cc1 | 11%
COc1ccc(-c2ccc(CNC(=O)c3cccc(C#N)c3)c(F)c2)cc1CN1CCCN(C)CC1.O=C(O)C(F)(F)F | 30%
O=C(CCCCCNC(=O)c1ccc(O)c(-c2ccc(Cl)c(Cl)c2)c1)NCCN1CCCC1 | 2%
O=C(NC1CCCCC1)N(Cc1ccccc1-c1ccc(CNCCc2ccccc2)cc1)C1CCN(Cc2ccccc2)CC1.O=C(O)C(F)(F)F | 92%
Cc1cc(N2CCCC2=O)ccc1-c1ccc(C(=O)N2CCC(Oc3cccc(Cl)c3)CC2)cc1 | 98%
Cl.N=C(N)Nc1cccc(NC(=O)Nc2cccc(NC(=N)N)c2)c1 | 71%
Cl.N=C(N)NN=Cc1ccc2c(c1)Cc1ccccc1-2 | 81%
CCCCCN1CCC(NS(=O)(=O)c2ccc(C(=O)Nc3cccc(C(F)(F)F)c3)cc2)C1.O=C(O)C(F)(F)F (stereo not given) | 0%
COc1ccc2ncc(F)c([C@H](O)CN3CCC(NCc4ccc5c(c4)OCCO5)CC3)c2c1.Cl | 99%
CNC(=O)c1cnc(Nc2ccc(N3CCOCC3)cc2)nc1Nc1cccc(O)c1.O=C(O)C(F)(F)F | 78%
